Source: PubChem BioAssay (NCATS)
“And” between values parts separate entries of the source, which are not always exact repeats. Equal values may be shown once. Results filed as inconclusive are left out. The source made the active and inactive calls. The call rests on the fitted dose curve; in most records, active means well fitted curve in the direction sought with a large enough effect; inconclusive means small, poorly fitted or top-dose-only effect, or another doubt; inactive means no such curve, though single readings can be large; an effect the other way counts as inactive or inconclusive.

Experiments:
[1] = qHTS assay to identify inhibitors of the type 1 interferon - major histocompatibility complex class I in skeletal muscle: Counter screen cell viability and HiBit confirmation (AID 1347412); details: iHSKM muscle cells + IFN-b, HiBiT or CellTiter-Glo, 24 h; for activity change, negative = inhibition: at 45.9 µM (top of the series); on all read-outs here: nearly all actives have a fitted effect of over 60% in size
Procedure, shortened: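 After 24 h with human IFN-beta (4 ng/ml) and compound titrations (top 46 uM final, 1:3, 12 points), HLA-B HiBit myoblasts were lysed for either Nano-Glo HiBiT luminescence or CellTiter Glo viability on paired plates.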

OV90 = assay: Primary qHTS to identify gynecologic anti-cancer compounds using libraries of approved drugs and bioactive compounds (AID 1345084); details: Gynecologic cancer cell panel viability, ATPlite luminescence, 48 h; series mostly up to 57.5 µM; further: nearly all actives have a fitted effect of over 55% in size
Procedure, shortened: (§1)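 Cells, 1,000 per well, were allowed to settle for 16 h at 37 C before compound addition. Five concentrations were tested for 48 h, and viability was read by ATPlite luminescence after 15 min at room temperature.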

PA-1 = assay: as above; details: Gynecologic cancer cell panel viability, ATPlite luminescence, 48 h; series mostly up to 57.5 µM
Procedure, shortened: as §1

SKOV3 = assay: as above; details: Gynecologic cancer cell panel viability, ATPlite luminescence, 48 h; series mostly up to 57.5 µM
Procedure, shortened: as §1

Tov-21-G = assay: as above; details: Gynecologic cancer cell panel viability, ATPlite luminescence, 48 h; series mostly up to 57.5 µM
Procedure, shortened: as §1

Tov112D = assay: as above; details: Gynecologic cancer cell panel viability, ATPlite luminescence, 48 h; series mostly up to 57.5 µM
Procedure, shortened: as §1

[2] = Drug repurposing screens with cells derived from glioblastoma tumor samples (AID 1345199); details: GBM patient neurospheres viability, ATP luminescence, 48 h; further: nearly all actives have a fitted effect of over 40% in size
Procedure, shortened: (§2)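 Four patient lines of CD133+ GBM neurospheres were screened at several concentrations; hits were retested in those lines plus three slower-growing GBM lines, using 48-hour treatment and ATP-based viability.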

astro = assay: as above; details: viability, ATP luminescence, 48 h; series mostly up to 45.9 µM
Procedure, shortened: as §2

JEG-3 = assay: Primary qHTS to identify gynecologic anti-cancer compounds using libraries of approved drugs and bioactive compounds (AID 1345084); details: Gynecologic cancer cell panel viability, ATPlite luminescence, 48 h; series mostly up to 57.5 µM; further: nearly all actives have a fitted effect of over 55% in size
Procedure, shortened: as §1

[3] = at 45.9 µM (top of the series), tumour line B
[4] = at 45.9 µM (top of the series), tumour line D
[5] = at 46 µM (top of the series), tumour line A
[6] = at 46.1 µM (top of the series), tumour line C
On the % scale 0 is the no-effect control and ±100 the full control effect; potency means the concentration at half of the fitted maximal effect.

CCN(CC)CCOc1ccc(Nc2ncc3cc(-c4c(Cl)cccc4Cl)c(=O)n(C)c3n2)cc1
active: Potency ([1]; HiBiT) 557 nM and 883 nM | Potency ([1]; Viability) 12.5 µM and 2.79 µM

COc1ccccc1N1CCN(CCN(C(=O)C2CCCCC2)c2ccccn2)CC1
inactive: Potency (OV90) | Potency (PA-1) | Potency (SKOV3) | Potency (Tov-21-G) | Potency (Tov112D)

C[C@H](Cn1cnc2c(N)ncnc21)OCP(=O)(O)O
inactive: activity, negative = cell killing [2, 3] -17.6% | activity, negative = cell killing [2, 4] -7.53% | activity, negative = cell killing [2, 5] -24.5% | activity, negative = cell killing [2, 6] -20.5% | Potency (astro)

CN(C)CCc1c[nH]c2ccc(Cn3cncn3)cc12
inactive: activity, negative = cell killing [2, 3] -9.89% | activity, negative = cell killing [2, 4] -20.8% | activity, negative = cell killing [2, 6] -16% | Potency (astro)

CN(C)[C@@H](CCOc1cccc2ccccc12)c1ccccc1
inactive: Potency (JEG-3) | Potency (PA-1) | Potency (Tov-21-G) | Potency (Tov112D)

CC(C)(S)[C@@H](N)C(=O)O
inactive: activity, negative = cell killing [2, 3] -10.5% | activity, negative = cell killing [2, 4] -6.11% | activity, negative = cell killing [2, 5] -3.65% | activity, negative = cell killing [2, 6] -16.2% | Potency (astro)

CCCOc1ccc2nc(NC(=O)OC)[nH]c2c1
active: Potency (JEG-3) 1 µM | Potency (PA-1) 0.282 µM | Potency (Tov-21-G) 0.316 µM | Potency (Tov112D) 0.316 µM
inactive: activity change, negative = inhibition ([1]; Viability) -24.3%

O=P(O)(O)C(O)(Cn1ccnc1)P(=O)(O)O
inactive: activity, negative = cell killing [2, 3] -3.43% | activity, negative = cell killing [2, 4] -0.668% | activity, negative = cell killing [2, 5] -16.2% | activity, negative = cell killing [2, 6] -7.84% | Potency (astro)

COC(=O)C1=C(C)NC(C)=C(C(=O)OCCCN2CCC(c3ccccc3)(c3ccccc3)CC2)C1c1cccc([N+](=O)[O-])c1 (centres undefined)
inactive: Potency (JEG-3) | Potency (Tov-21-G) | Potency (Tov112D) | activity change, negative = inhibition ([1]; HiBiT) 4.03% | activity change, negative = inhibition ([1]; Viability) -24.5%
active: Potency (astro) 17.8 µM

CCCCCCCCCCCCCCCCCCCCCCO
inactive: activity, negative = cell killing [2, 3] -4.68% | activity, negative = cell killing [2, 4] 1.13% | activity, negative = cell killing [2, 5] -31.4% | activity, negative = cell killing [2, 6] 4.25% | Potency (astro)

CC(C)Oc1ccc2c(=O)c(-c3ccccc3)coc2c1
active: Potency (OV90) 22.4 µM | Potency (PA-1) 20 µM | Potency (Tov-21-G) 15.8 µM | Potency (Tov112D) 20 µM

Nc1ccn([C@@H]2O[C@H](CO)[C@@H](O)C2O)c(=O)n1 (some centres undefined)
inactive: activity, negative = cell killing [2, 4] -14.9% | activity, negative = cell killing [2, 6] -25.6% | Potency (astro)
active: Potency ([2]; tumour line A) 7.08 µM
